# Sampled rows, rich in hits. Any-hit rate of the full collection: about 4.8%.
# MPTP inh: inhibitors of mitochondrial permeability transition pore; isolated mouse mitochondria, Ca2+ swelling absorbance, 30 min; inhibition, % at 10 µM; hit rate 1.4% among 360,000;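 active means inhibition of 50% or more, scaled per plate between neutral and stimulator controls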;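 further: 0% = DMSO wells given calcium and 100% = 1 mM EGTA wells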
# Mdm2-MdmX inh: inhibitors of human Mdm2/MdmX interaction; O15151+Q00987; SaOS-2 split-luciferase Mdm2/MdmX complementation, luminescence; inhibition, % at 8 µM; hit rate 3% among 330,000; AID 485346;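 active means inhibition of at least 50% at 8 µM in the primary screen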
# Calb FLC: affects C. albicans growth with fluconazole. C. albicans CaCi-2 (fluconazole-resistant clinical isolate) + fluconazole, Alamar Blue growth, 48 h. growth inhibition, % (no concentration beside the values). hit rate 0.57% among 300,000. AID 1979;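 active means growth inhibition above about 58% in most replicates, limit read from the data, passing the limit was not always enough; inconclusive means exactly half the replicates above a set limit; inactive means most replicates below a set limit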;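 further: all wells also contain fluconazole at 8 µg/ml as a sub-toxic cotreatment; 0% = median of DMSO wells and 100% = median of geldanamycin control wells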
# CSC inhib: blocks cancer stem cells; inhibition, % at 7.5 µM; cancer stem cell-like cells viability, luminescence; hit rate 1.1% among 300,000; in the data active means inhibition above about 75%; inconclusive means no clear call, values can overlap the other calls; tested in HMLE shEcad cells
# Beta cell apopt: beta cell apoptosis inhibition; AID 435005; INS-1E cytokine-induced death, ATP luminescence, 48 h; percent of positive-control rescue, neutral wells zero; hit rate 0.8% among 300,000; protection from apoptosis, % (concentration not given with the values);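 active means Every replicate reaches about 75%, or at least half do and their mean reaches it too, limit read from the data; inconclusive means At least half of replicates reach the limit but their mean does not; inactive means Under half of replicates reach the limit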;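 further: 0% = cytokine-treated negative control wells and 100% = positive control rescue; higher means more ATP so stronger rescue from cytokine killing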
# Mdm2-MdmX conf: human Mdm2/MdmX binding inhibition, confirmed | hit rate 55% among 10,000 | luminescent assay | shares compounds with Mdm2-MdmX inh | inhibition, % at 8 µM; in the data active means inhibition above about 40%
# Full FLuc ctr: inhibits full-length luciferase, flagging false Mdm2/MdmX hits | hit rate 77% among 6,200 | shares compounds with Mdm2-MdmX inh | SaOS-2 full-length luciferase counterscreen, luminescence | AID 504607 | inhibition, % at 8 µM;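 active means mean inhibition at 8 µM reaching about 37%, which flags the compound as non-specific, limit read from the data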;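 further: p53-null SaOS-2 cells with luciferase driven by a doxycycline-inducible promoter; compound on cells about two nights before reading with doxycycline added after day one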
# * hit, by the source's call; ? = inconclusive; nt = not tested or not shown.
SMILES,MPTP inh,Mdm2-MdmX inh,Calb FLC,CSC inhib,Beta cell apopt,Mdm2-MdmX conf,Full FLuc ctr
COc1ccc(Cl)cc1Nc1nc2ccc(C)cc2n2cnnc12,1,55*,0,-4,18,31,nt
CC1CCC(C(C)C)C(OC(=O)COC(=O)c2cccn2C)C1 (configuration not stated),1,19,0,-16,2,nt,nt
CCc1nnc(NC(=O)c2ccc(Cl)c(S(=O)(=O)N3CCc4ccccc43)c2)s1,6,-7,-28,18,-4,nt,nt
COc1cc2c(OC(C)=O)c3c(c(-c4ccc5c(c4)OCO5)c2cc1OC)C(=O)OC3,1,86*,66,-5,58,74*,48*
CC1=C(C(=O)N2CCCCCC2)CC(CC(=O)NCCc2ccccn2)C(=O)N1Cc1ccc(C(C)(C)C)cc1 (configuration not stated),-1,nt,nt,nt,nt,nt,nt
Cc1ccc(C(=O)C(C)OC(=O)c2nc(Cl)ccc2Cl)cc1 (configuration not stated),0,9,-10,-12,-4,nt,nt
CCC[C@@H](CNC)NC[C@H](Cc1ccccc1)NCCCCc1ccccc1,8,97*,-30,133*,19,83*,55*
Cc1onc(-c2c(F)cccc2Cl)c1C(=O)N1CCN(c2ncc(Br)cn2)CC1,1,-11,7,-2,nt,nt,nt
COc1ccc(NS(=O)(=O)c2ccc(N3CCCC3=O)cc2)cn1,0,35,-5,29,16,nt,nt
O=c1[nH]c2ccc(Cl)cc2c(-c2ccccc2)c1SC(=S)N1CCOCC1,-5,53*,48,-14,11,52*,45*
Cc1ccc(F)cc1C(=O)N1CCCC(c2cc(C(=O)Nc3ccccc3Cl)no2)C1 (configuration not stated),1,nt,nt,nt,nt,nt,nt
CO[C@H]1CN(C)C(=O)c2cc(NC(=O)C3CCOCC3)ccc2OC[C@H](C)N(Cc2nccs2)C[C@H]1C,-1,nt,nt,nt,nt,nt,nt
Cc1cccn2c(=O)c3cc(C(=O)NCCN4CCOCC4)c(=N)n(Cc4ccc(F)cc4)c3nc12,0,81*,29,-12,15,78*,35
COCC(C)NS(=O)(=O)c1ccc(C(=O)NC(Cc2ccccc2)c2ccccc2)cc1 (configuration not stated),1,8,-1,11,-5,nt,nt
CCn1c(C)cc(C(=O)CN2C(=O)c3ccccc3S2(=O)=O)c1C,0,88*,nt,-11,-6,81*,23
COC(=O)[C@@]1(Cc2ccccc2)[C@H]2C(=O)N(Cc3ccccc3)C(=O)[C@H]2[C@H]2CN=C(SCc3ccc(C#N)cc3)N21,0,91*,nt,nt,nt,95*,28
CCOC(=O)c1cc(-c2ccccc2)sc1NC(=O)COC(=O)c1cccc(S(N)(=O)=O)c1,3,74*,-2,15,35,26,nt
Cc1ccc(C2CC(c3cccs3)=NN2C(=O)CSC2=NCCS2)cc1 (configuration not stated),-1,55*,-5,3,-9,28,nt
C=CCn1c(C)cc(C(=O)CN2C(=O)NC3(CCCc4ccccc43)C2=O)c1C (configuration not stated),-6,-34,3,-10,-3,nt,nt
Cn1c(C(=O)NCCCN2CCN(c3ccccc3F)CC2)cc2c(=O)n(C)c3ccccc3c21,-1,58*,10,3,0,28,nt
c1ccc(C(CN2CCOCC2)c2ccccc2)cc1,0,-4,14,-19,-3,nt,nt
COC(=O)c1ccc2nc(-c3ccc(F)cc3)c(Cc3ccsc3)n2c1,0,nt,nt,nt,nt,nt,nt
CCCc1cc(=O)n2nc(N3CCC(C(=O)N4CCN(c5ccc(OC)cc5)CC4)CC3)sc2n1,0,23,-22,9,41,nt,nt
COc1ccccc1NS(=O)(=O)c1ccc2oc(SCc3ccc(F)cc3)nc2c1,7,43,1,6,21,nt,nt
Cc1ccc(NS(=O)(=O)c2ccc(-c3cnc(C4CC4)o3)cc2)c(C)c1,1,77*,12,?,21,56*,95*
SMILES,MPTP inh,Mdm2-MdmX inh,Calb FLC,CSC inhib,Beta cell apopt,Mdm2-MdmX conf,Full FLuc ctr
O=C1c2ccccc2C(c2nnnn2-c2ccc3c(c2)OCCO3)N1CCc1ccccc1F (configuration not stated),-2,nt,nt,nt,nt,nt,nt
Cc1ccc(C#N)c(SCc2nnc(-c3ccc(Cl)cc3)o2)n1,1,88*,1,8,2,92*,57*
COc1ccc(/C=N\NC(=O)c2c(C)nc3ccc(Br)cn23)cc1,0,59*,1,57,11,52*,49*
O=C(O)/C=C/C(=O)Nc1ccc(C2(c3ccc(NC(=O)/C=C/C(=O)O)cc3)c3ccccc3-c3ccccc32)cc1,-1,15,4,14,0,nt,nt
O=S(=O)(c1ccc2ccccc2c1)N(CC1CO1)c1ccccc1 (configuration not stated),2,-24,29,16,5,nt,nt
COc1cc2c(cc1NC(=O)CN1C(=O)NC3(CCc4ccccc43)C1=O)oc1ccccc12 (configuration not stated),1,69*,27,66,9,13,nt
CC(=O)Nc1ccc(S(=O)(=O)N2CCN(c3ccc(C)c(Cl)c3)CC2)cc1,0,19,-4,9,-1,nt,nt
N#Cc1cccc(NC(=O)CSc2ccc3c4c(cccc24)C(=O)c2ccccc2-3)c1,3,nt,1,-11,-9,nt,nt
NC(=O)c1ncn([C@@H]2O[C@H](CNCc3cc(Cl)ccc3OCc3ccc(Cl)cc3)[C@@H](O)[C@H]2O)n1,1,nt,nt,nt,nt,nt,nt
CCOC(=O)c1c(C)[nH]c(C(=O)Nc2cc(OCC)c(N3CCOCC3)cc2OCC)c1C,-1,38,nt,nt,29,nt,nt
CCC1CCc2c(sc3nc(SCC(=O)NCc4ccco4)n(-c4ccccc4)c(=O)c23)C1 (configuration not stated),0,55*,3,-42,10,11,nt
O=C(CSc1nc2ccccc2c(=O)[nH]1)Nc1ccc(C(=O)O)cc1,-1,15,-4,nt,-4,nt,nt
CCOc1ccc(N(CC(=O)Nc2ccc(C)cc2)S(=O)(=O)c2c(C)noc2C)cc1,1,34,-7,7,nt,nt,nt
CCc1ccc2c(c1)C1(C(=O)N2)N2CCCC2C(C(=O)c2ccc3ccccc3c2)C12C(=O)Nc1ccccc12 (configuration not stated),6,91*,5,159*,121*,38,91*
O=C1ON=C(c2ccccc2)/C1=C/c1ccc(O)c(O)c1,6,11,2,5,-6,nt,nt
COc1ccccc1N1CCN(C(=O)c2cc3c(C)nc4ccccc4c3o2)CC1,1,54*,-20,-12,37,20,nt
COC(=O)/C=C1/SC(=NC(=O)c2ccccc2)NC1=O,-1,-4,11,7,-7,nt,nt
Cc1noc(C)c1COc1ccccc1C(=O)N(C)CC(=O)Nc1ccc(F)cc1,0,16,-4,nt,9,nt,nt
CCOc1ccc(C(=O)/C=C/c2cc(OC)c(OC)c(OC)c2)cc1,4,63*,-3,48,-28,55*,49*
CC1=NOC(=O)/C1=C\c1ccc(-c2cc(Cl)ccc2Cl)o1,-5,100*,-9,87*,101*,16,nt
O=C(ONC1=NCCCCC1)c1ccc(Cl)cc1,0,70*,-5,7,1,19,nt

# Bioassay records (PubChem)
